Data taken from PMC7862700, “An all-to-all approach to the identification of sequence-specific readers for epigenetic DNA modifications on cytosine”.

How the values were obtained:
Assay in all cases: DAPPL (digital affinity profiling via proximity ligation, sequencing); 10 mM Tris-HCl pH 7.5, 50 mM NaCl, 1 mM DTT, 4% glycerol, room temperature, 30 min; GST-TFs on glutathione beads, 16-mer random dsDNA library, 0.1% formaldehyde crosslink after washing; high values mean tight binding
FLI1 = target: T1, FLI1 (Homo sapiens, UniProt Q01543 1-452); conditions: protein: recombinant; tags: N-terminal GST; dsDNA, one strand shown
T1 sequence: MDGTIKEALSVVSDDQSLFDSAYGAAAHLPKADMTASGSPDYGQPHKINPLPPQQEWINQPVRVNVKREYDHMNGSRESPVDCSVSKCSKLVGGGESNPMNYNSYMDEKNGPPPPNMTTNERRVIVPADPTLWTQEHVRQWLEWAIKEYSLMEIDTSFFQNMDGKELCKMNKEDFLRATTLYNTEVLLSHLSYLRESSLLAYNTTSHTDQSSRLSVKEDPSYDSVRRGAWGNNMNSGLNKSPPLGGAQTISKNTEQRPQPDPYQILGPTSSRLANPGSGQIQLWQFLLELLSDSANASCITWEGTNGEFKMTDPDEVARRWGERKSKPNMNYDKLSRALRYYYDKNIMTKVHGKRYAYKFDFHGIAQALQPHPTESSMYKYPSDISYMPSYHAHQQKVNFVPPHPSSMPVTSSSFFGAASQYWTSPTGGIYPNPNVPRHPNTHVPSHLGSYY
How it was run: (§1)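 GST fusions of human transcription factors were expressed in yeast and captured with glutathione beads. Once given DNA barcodes and pooled alongside a tag-only sample, they were incubated for 30 min at room temperature with 200 nmole of a random double-stranded 16-mer DNA library in Tris/NaCl/DTT/glycerol buffer, then washed, crosslinked (0.1% formaldehyde), proximity-ligated, PCR-amplified and sequenced on an Illumina NextSeq500. The binding signal of each hexamer is its read frequency for a factor divided by its frequency for the tag-only sample.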

ELK1 = target: T2, ELK1 (Homo sapiens, UniProt P19419 1-428); conditions: protein: recombinant; tags: N-terminal GST; dsDNA, one strand shown
T2 sequence: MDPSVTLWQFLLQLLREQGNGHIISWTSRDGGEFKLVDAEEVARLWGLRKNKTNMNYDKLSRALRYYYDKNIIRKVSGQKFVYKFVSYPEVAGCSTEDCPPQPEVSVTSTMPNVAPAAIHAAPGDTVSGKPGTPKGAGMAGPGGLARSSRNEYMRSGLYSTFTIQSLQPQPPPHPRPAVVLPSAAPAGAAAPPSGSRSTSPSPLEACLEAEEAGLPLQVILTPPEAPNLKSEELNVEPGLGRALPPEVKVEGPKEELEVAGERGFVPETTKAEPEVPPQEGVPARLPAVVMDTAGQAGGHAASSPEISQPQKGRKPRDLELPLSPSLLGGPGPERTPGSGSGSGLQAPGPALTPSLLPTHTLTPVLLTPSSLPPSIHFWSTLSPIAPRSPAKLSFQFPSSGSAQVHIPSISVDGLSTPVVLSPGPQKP
How it was run: as §1

GABPA = target: T3, GABPA (Homo sapiens, UniProt Q06546 1-454); conditions: protein: recombinant; tags: N-terminal GST; dsDNA, one strand shown
T3 sequence: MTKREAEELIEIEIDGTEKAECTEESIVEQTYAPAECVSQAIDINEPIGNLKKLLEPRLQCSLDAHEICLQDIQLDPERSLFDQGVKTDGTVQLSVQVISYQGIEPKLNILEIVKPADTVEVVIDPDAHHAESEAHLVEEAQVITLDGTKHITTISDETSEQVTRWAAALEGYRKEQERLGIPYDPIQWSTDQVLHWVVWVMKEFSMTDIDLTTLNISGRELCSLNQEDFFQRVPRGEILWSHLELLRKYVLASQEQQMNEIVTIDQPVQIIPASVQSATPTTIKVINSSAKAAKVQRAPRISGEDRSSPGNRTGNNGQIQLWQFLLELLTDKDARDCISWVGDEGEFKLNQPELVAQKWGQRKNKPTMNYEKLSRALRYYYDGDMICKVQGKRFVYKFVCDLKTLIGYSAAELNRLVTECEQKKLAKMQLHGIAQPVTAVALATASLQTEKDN
How it was run: as §1

ERG = target: T4, ERG (Homo sapiens, UniProt P11308 1-479); conditions: protein: recombinant; tags: N-terminal GST; dsDNA, one strand shown
T4 sequence: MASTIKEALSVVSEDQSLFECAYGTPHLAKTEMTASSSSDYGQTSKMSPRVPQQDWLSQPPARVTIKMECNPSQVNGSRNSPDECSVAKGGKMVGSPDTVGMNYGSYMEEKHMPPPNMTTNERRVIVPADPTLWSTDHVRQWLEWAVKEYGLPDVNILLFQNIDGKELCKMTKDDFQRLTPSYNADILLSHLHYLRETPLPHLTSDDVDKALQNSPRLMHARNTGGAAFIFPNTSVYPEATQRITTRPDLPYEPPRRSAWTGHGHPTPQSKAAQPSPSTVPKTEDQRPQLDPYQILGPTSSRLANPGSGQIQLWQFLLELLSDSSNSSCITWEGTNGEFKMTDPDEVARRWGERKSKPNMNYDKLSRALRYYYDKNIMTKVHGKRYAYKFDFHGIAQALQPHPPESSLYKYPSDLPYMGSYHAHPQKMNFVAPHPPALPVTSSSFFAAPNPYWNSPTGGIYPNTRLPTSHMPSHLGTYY
How it was run: as §1

ELF1 = ELF1 (Homo sapiens, UniProt P32519 1-619); conditions: protein: recombinant; tags: N-terminal GST; dsDNA, one strand shown
How it was run: as §1

EHF = target: T5, EHF (Homo sapiens, UniProt Q9NZC4 1-300); conditions: protein: recombinant; tags: N-terminal GST; dsDNA, one strand shown
T5 sequence: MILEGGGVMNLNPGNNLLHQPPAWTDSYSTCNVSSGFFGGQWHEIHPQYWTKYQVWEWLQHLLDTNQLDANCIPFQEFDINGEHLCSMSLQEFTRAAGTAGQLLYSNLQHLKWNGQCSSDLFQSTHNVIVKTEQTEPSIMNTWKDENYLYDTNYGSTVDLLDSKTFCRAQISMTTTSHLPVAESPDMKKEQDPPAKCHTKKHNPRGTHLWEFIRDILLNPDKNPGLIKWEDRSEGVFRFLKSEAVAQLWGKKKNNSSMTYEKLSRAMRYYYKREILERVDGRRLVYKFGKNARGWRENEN
How it was run: as §1

SPI1 = SPI1 (Homo sapiens, UniProt P17947 1-270); conditions: protein: recombinant; tags: N-terminal GST; dsDNA, one strand shown
How it was run: as §1

SPIB = SPIB (Homo sapiens, UniProt Q01892 1-262); conditions: protein: recombinant; tags: N-terminal GST; dsDNA, one strand shown
How it was run: as §1

ELK3 = target: T6, ELK3 (Homo sapiens, UniProt P41970 1-407); conditions: protein: recombinant; tags: N-terminal GST; dsDNA, one strand shown
T6 sequence: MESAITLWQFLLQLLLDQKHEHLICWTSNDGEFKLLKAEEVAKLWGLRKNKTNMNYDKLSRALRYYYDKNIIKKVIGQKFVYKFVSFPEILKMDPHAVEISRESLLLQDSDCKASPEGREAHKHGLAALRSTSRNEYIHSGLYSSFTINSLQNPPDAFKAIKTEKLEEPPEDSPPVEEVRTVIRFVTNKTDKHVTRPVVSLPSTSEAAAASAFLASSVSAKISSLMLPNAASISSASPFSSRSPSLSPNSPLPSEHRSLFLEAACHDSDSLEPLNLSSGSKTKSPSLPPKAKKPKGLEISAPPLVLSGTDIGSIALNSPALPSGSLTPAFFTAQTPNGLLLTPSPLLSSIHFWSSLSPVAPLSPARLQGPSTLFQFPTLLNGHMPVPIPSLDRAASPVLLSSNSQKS
How it was run: as §1

FEV = target: T7, FEV (Homo sapiens, UniProt Q99581 1-238); conditions: protein: recombinant; tags: N-terminal GST; dsDNA, one strand shown
T7 sequence: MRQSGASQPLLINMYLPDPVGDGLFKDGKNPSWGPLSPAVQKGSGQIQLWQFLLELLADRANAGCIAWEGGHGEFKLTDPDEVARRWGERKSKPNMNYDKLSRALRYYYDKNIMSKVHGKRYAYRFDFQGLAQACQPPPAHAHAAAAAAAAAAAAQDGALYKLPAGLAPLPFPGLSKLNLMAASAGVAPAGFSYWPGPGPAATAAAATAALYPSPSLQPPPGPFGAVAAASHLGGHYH
How it was run: as §1

ETV5 = ETV5 (Homo sapiens, UniProt P41161 1-510); conditions: protein: recombinant; tags: N-terminal GST; dsDNA, one strand shown
How it was run: as §1

HSF1 = HSF1 (Homo sapiens, UniProt Q00613 1-529); conditions: protein: recombinant; tags: N-terminal GST; chain copies: 3; dsDNA, one strand shown
How it was run: as §1

SPIC = target: T8, SPIC (Homo sapiens, UniProt Q8N5J4 1-248); conditions: protein: recombinant; tags: N-terminal GST; dsDNA, one strand shown
T8 sequence: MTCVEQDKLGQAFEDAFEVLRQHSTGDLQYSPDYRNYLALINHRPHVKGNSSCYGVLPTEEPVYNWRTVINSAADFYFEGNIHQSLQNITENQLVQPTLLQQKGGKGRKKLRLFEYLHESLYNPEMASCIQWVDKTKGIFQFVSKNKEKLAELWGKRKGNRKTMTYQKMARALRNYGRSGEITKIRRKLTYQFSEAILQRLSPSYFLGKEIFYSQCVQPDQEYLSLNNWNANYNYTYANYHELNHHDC
How it was run: as §1

ELF4 = ELF4 (Homo sapiens, UniProt Q99607 1-663); conditions: protein: recombinant; tags: N-terminal GST; dsDNA, one strand shown
How it was run: as §1

ELK4 = target: T9, ELK4 (Homo sapiens, UniProt P28324-2 1-405); conditions: protein: recombinant; tags: N-terminal GST; dsDNA, one strand shown
T9 sequence: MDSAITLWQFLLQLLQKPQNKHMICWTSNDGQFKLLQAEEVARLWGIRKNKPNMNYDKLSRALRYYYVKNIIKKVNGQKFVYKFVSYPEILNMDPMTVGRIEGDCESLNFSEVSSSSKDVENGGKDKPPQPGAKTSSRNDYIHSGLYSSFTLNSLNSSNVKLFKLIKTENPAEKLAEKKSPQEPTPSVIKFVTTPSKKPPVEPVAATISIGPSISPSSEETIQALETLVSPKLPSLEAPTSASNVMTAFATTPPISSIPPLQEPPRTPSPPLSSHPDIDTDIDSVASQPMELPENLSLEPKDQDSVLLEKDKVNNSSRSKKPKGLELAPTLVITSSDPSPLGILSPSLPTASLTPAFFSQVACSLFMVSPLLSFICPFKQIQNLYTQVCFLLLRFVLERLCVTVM
How it was run: as §1

ETV2 = target: T10, ETV2 (Homo sapiens, UniProt O00321 1-342); conditions: protein: recombinant; tags: N-terminal GST; dsDNA, one strand shown
T10 sequence: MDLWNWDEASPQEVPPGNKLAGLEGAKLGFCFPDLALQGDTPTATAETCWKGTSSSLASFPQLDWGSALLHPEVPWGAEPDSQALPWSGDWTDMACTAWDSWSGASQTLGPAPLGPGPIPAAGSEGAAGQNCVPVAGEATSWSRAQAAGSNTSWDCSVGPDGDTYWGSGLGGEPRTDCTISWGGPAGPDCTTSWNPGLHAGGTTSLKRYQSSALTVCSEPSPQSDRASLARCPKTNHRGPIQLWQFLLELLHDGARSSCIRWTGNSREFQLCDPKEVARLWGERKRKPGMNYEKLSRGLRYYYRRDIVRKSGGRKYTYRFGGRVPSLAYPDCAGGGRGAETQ
How it was run: as §1

ELF3 = target: T11, ELF3 (Homo sapiens, UniProt P78545 1-371); conditions: protein: recombinant; tags: N-terminal GST; dsDNA, one strand shown
T11 sequence: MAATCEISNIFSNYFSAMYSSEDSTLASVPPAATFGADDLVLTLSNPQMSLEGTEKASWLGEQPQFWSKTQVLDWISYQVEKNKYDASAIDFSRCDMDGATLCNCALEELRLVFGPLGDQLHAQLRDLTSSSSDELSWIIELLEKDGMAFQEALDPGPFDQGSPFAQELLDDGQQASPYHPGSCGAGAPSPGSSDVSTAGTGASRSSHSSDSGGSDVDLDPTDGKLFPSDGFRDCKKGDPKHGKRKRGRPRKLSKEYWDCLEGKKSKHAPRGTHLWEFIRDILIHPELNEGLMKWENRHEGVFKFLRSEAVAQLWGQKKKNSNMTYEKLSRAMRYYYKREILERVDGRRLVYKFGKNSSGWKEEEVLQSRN
How it was run: as §1

CRX = CRX (Homo sapiens, UniProt O43186 1-299); conditions: protein: recombinant; tags: N-terminal GST; dsDNA, one strand shown
How it was run: as §1

ETV1 = ETV1 (Homo sapiens, UniProt P50549 1-477); conditions: protein: recombinant; tags: N-terminal GST; dsDNA, one strand shown
How it was run: as §1

Chain of ETV1 (P50549 whole entry): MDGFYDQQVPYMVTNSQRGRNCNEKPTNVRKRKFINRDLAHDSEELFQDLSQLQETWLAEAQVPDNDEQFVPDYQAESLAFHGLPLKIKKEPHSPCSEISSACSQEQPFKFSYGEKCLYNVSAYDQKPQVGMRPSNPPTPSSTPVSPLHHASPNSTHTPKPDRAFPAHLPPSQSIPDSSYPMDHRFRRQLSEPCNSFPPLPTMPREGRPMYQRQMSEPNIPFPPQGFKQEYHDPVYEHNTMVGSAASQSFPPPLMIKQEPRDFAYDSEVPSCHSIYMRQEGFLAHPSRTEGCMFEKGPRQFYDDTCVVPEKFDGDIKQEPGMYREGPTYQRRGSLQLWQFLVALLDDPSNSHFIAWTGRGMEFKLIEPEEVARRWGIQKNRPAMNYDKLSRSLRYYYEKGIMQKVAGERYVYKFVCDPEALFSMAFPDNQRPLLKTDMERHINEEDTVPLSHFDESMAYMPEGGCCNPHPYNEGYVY
Chain of HSF1 (Q00613 whole entry): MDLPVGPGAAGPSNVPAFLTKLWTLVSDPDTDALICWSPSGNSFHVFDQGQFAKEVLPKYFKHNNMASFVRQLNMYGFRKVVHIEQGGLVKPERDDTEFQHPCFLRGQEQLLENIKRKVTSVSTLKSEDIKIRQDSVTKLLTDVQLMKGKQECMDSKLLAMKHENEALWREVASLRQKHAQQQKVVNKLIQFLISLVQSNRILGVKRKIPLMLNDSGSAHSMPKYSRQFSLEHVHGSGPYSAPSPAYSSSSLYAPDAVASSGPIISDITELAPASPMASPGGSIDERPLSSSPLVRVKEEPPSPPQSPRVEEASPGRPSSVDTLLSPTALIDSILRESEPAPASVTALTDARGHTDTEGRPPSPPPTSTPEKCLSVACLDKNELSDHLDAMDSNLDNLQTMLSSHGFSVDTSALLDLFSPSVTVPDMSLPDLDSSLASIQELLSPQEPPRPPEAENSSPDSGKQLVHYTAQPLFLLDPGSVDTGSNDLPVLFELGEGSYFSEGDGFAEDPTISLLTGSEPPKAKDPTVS
Chain of ELF1 (P32519 whole entry): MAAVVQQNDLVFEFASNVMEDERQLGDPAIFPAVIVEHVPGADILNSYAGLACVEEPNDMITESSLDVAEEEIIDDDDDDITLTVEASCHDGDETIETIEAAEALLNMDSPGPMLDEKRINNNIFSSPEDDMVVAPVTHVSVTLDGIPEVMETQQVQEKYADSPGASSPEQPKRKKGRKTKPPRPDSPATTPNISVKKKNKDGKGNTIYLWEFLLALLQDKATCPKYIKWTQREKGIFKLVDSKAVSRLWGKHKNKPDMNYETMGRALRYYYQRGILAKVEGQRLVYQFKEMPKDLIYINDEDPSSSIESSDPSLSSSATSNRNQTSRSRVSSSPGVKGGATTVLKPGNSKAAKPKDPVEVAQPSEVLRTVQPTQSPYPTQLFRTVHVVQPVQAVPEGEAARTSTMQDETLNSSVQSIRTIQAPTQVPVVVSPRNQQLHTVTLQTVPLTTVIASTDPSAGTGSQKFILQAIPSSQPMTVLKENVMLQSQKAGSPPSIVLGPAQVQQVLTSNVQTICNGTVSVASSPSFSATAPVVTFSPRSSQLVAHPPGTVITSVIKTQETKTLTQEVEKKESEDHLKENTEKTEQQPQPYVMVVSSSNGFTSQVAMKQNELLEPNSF
Chain of ELF4 (Q99607 whole entry): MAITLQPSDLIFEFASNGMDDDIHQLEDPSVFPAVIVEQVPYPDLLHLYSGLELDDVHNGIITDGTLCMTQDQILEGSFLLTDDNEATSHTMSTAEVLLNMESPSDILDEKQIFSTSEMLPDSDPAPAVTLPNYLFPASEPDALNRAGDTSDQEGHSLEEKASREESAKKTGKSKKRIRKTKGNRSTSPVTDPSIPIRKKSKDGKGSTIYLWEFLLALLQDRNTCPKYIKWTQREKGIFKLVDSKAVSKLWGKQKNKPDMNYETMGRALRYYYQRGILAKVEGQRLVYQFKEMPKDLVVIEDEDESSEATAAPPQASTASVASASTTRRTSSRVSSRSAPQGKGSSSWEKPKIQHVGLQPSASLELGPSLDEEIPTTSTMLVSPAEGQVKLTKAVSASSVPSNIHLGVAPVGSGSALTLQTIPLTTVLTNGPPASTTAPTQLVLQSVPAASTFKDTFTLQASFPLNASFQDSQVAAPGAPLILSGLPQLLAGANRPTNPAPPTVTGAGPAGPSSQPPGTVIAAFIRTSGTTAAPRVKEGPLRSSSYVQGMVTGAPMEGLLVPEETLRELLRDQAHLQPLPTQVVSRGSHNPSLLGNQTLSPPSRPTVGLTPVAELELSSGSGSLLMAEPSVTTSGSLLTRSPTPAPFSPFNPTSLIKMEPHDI
Chain of SPIB (Q01892 whole entry): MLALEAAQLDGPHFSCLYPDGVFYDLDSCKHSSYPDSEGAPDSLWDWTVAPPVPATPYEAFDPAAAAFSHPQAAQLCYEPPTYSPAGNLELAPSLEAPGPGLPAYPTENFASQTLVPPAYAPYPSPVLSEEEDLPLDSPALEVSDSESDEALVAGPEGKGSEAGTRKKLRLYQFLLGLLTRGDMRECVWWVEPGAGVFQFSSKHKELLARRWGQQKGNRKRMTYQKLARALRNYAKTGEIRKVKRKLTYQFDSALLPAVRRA
Chain of CRX (O43186 whole entry): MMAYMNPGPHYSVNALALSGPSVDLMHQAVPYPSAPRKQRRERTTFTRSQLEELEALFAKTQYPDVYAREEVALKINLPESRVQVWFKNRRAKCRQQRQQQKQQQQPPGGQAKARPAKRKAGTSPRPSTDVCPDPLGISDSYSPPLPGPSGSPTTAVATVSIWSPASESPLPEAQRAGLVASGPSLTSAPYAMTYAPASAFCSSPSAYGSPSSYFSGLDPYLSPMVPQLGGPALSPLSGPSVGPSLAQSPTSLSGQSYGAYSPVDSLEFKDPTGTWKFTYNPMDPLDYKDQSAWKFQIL
Chain of ETV5 (P41161 whole entry): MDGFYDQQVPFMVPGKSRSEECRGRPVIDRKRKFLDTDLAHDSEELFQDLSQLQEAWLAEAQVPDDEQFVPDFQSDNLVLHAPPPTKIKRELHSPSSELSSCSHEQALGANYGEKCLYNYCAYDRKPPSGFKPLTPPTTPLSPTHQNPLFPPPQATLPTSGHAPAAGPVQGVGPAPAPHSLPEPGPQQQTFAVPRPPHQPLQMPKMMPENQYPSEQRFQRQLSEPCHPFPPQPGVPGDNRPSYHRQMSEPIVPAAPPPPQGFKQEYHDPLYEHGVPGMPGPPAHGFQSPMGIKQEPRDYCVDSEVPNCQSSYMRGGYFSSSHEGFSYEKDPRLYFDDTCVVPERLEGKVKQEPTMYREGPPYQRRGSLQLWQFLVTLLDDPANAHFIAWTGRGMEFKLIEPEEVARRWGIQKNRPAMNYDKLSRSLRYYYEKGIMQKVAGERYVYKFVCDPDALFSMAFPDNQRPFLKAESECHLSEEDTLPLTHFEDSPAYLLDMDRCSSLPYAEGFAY

AAAGCA
binding signal (FLI1): 1.01 fold enrichment (6-mer frequency, TF over GST control) | binding signal (ELK1): 1.04 fold enrichment (6-mer frequency, TF over GST control) | binding signal (GABPA): 1.15 fold enrichment (6-mer frequency, TF over GST control) | binding signal (ERG): 1.09 fold enrichment (6-mer frequency, TF over GST control) | binding signal (ELF1): 1.04 fold enrichment (6-mer frequency, TF over GST control) | binding signal (EHF): 1.02 fold enrichment (6-mer frequency, TF over GST control) | binding signal (SPI1): 1.1 fold enrichment (6-mer frequency, TF over GST control) | binding signal (SPIB): 1.08 fold enrichment (6-mer frequency, TF over GST control) | binding signal (ELK3): 1.05 fold enrichment (6-mer frequency, TF over GST control) | binding signal (FEV): 1.07 fold enrichment (6-mer frequency, TF over GST control) | binding signal (ETV5): 1.06 fold enrichment (6-mer frequency, TF over GST control) | binding signal (HSF1): 1.04 fold enrichment (6-mer frequency, TF over GST control) | binding signal (SPIC): 1.01 fold enrichment (6-mer frequency, TF over GST control) | binding signal (ELF4): 1.09 fold enrichment (6-mer frequency, TF over GST control) | binding signal (ELK4): 1.14 fold enrichment (6-mer frequency, TF over GST control) | binding signal (ETV2): 1.11 fold enrichment (6-mer frequency, TF over GST control) | binding signal (ELF3): 1.02 fold enrichment (6-mer frequency, TF over GST control) | binding signal (CRX): 1.06 fold enrichment (6-mer frequency, TF over GST control) | binding signal (ETV1): 1.06 fold enrichment (6-mer frequency, TF over GST control)
